# Luc counter: Counterscreen for Luciferase (Kinase-Glo TM) Inhibition; Luciferin 4-monooxygenase (Photuris pensylvanica), Q27757; Kinase-Glo luciferase, ATP luminescence, 8 min; Potency, µM (highest dose often 38.3 µM), hits mostly inhibitors; 0.28% of 200,000 active; AID 1379, 2008; also: nearly all actives have a fitted effect of over 60% in size
#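 Recombinant Kinase-Glo luciferase, 10 uM ATP (linear range), luciferin; imidazole pH 7.2 / KCl / MgCl2 / Tween / BSA buffer; 8 min RT; luminescence.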
# Tau fluor counter: Counterscreen qHTS for Inhibitors of Tau Fibril Formation, Fluorescence Polarization | tau K18 P301L Alexa594 fluorescence, heparin fibrillization | Potency, µM (highest dose often 57.7 µM) | 0.93% of 280,000 active; also: nearly all actives have a fitted effect of over 55% in size
#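 Human K18 P301L tau (15 uM unlabeled plus 0.24 uM Alexa 594-labeled, final) in 100 mM sodium acetate pH 7 was mixed with compound and 20 uM heparin and incubated 6 hr at 37 C.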
# NPSR antagonist: qHTS Assay for Antagonists of the Neuropeptide S Receptor: cAMP Signal Transduction; CHO-NPSR cells, cAMP TR-FRET, antagonist mode; Potency, µM (highest dose often 38.3 µM), actives largely listed as inhibitors; 1% of 220,000 active; also: nearly all actives have a fitted effect of over 50% in size
# Target sequence (Q6W5P4 whole entry, looked up): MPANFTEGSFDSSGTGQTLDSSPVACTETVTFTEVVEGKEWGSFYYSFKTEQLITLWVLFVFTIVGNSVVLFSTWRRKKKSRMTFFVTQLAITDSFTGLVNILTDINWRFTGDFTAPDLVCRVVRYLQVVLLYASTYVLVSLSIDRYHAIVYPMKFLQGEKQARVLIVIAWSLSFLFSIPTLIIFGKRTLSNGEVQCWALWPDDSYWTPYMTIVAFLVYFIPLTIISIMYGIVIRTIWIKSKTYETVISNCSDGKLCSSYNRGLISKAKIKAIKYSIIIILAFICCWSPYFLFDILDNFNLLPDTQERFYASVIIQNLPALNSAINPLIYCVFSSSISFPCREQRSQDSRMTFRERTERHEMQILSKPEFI
# Tau fibril FP: qHTS for Inhibitors of Tau Fibril Formation, Fluorescence Polarization. Microtubule-associated protein tau (Homo sapiens), P10636. K18 P301L tau heparin fibrillization, Alexa594 FP, 6 h. Potency, µM (top dose mostly 57.7 µM), actives largely listed as inhibitors. 0.39% of 280,000 active. AID 1468, 2008; also: nearly all actives have a fitted effect of over 55% in size
# Target sequence (P10636 561-689 P618L limits assumed): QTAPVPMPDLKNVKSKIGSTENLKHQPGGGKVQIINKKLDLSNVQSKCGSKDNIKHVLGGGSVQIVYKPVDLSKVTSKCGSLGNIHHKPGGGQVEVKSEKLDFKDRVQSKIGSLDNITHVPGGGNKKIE
#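 Heparin (20 uM) drove fibril formation of recombinant tau K18 P301L, 15 uM unlabeled with 0.24 uM Alexa 594 label, for 6 hr at 37 C in 100 mM sodium acetate pH 7. Fluorescence polarization (555/632 nm) read 1 hr after 30 uM ThT.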
# Tau fibril ThT: qHTS for Inhibitors of Tau Fibril Formation, Thioflavin T Binding | Microtubule-associated protein tau (Homo sapiens), P10636 | recombinant tau K18 P301L (four-repeat tau fragment), heparin-induced fibrillization, ThT fluorescence | Potency, µM (doses to about 57.4 µM), actives largely listed as inhibitors | 2.1% of 270,000 active | AID 1460, 2008; also: nearly all actives have a fitted effect of over 55% in size
#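 In this qHTS, human K18 P301L tau is incubated with compound and heparin for 6 hr at 37 C, and Thioflavin T fluorescence then reports fibril load.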
# A number is an active result; - = inactive; ? = inconclusive; . = no result given; [ ] = remark or other dose. Hits are enriched below; roughly 3.3% of the tested compounds scored in any of these assays. Calls follow the shape of the dose curve; as a rule, active = well fitted curve in the direction sought with a large enough effect; inconclusive = small, poorly fitted or top-dose-only effect, or another doubt; inactive = no such curve, though single readings can be large; an effect the other way counts as inactive or inconclusive.
SMILES,Luc counter,Tau fluor counter,NPSR antagonist,Tau fibril FP,Tau fibril ThT
Cn1nc(C(=O)Nc2ccccc2C#N)c2c1-c1ccccc1SC2,.,-,.,-,-
O=C(O[C@@H]1Cc2c(O)cc(O)cc2OC1c1ccc(O)c(O)c1)c1cc(O)c(O)c(O)c1 (stereo partly specified),-,12.6µM[quencher],.,?,15.8µM
CCN(CC)/C(Sc1ccccc1)=C(\C(Cl)=C(Cl)Cl)[N+](=O)[O-],-,-,-,-,-
Oc1c(N=Nc2ccccn2)ccc2ccccc12,11µM,?,?,?,4.5µM
CN=c1scc(C)n1/N=C/c1cc(Br)c(O)c(Br)c1,-,-,-,-,?
C=CS(=O)(=O)c1sc(Cl)c(N2CCOCC2)c1[N+](=O)[O-],-,?,?,-,3.5µM
CC1=CN2C(=N)/C(=C/c3ccc([N+](=O)[O-])o3)C(=O)N=C2S1,-,?,13µM,?,13µM
Cc1c(F)cccc1NC(=O)C1CCCN1S(=O)(=O)c1ccc(F)cc1 (stereo unspecified),.,-,.,-,-
CC(=O)Nc1ccc(Nc2ccc3cc(S(=O)(=O)N4CCCCC4)ccc3n2)cc1,.,14µM[quencher],.,-,?
Cc1ccc(C(=O)CSc2nnc3ccc4ccccc4n23)cc1,.,-,.,-,-
Cc1ccc(NC(=O)c2ccc(N/N=C/c3cccc(O)c3)c([N+](=O)[O-])c2)cc1,-,?,?,-,1.58µM
O=C(O)c1ccc(S(=O)(=O)N=Nc2c(O)[nH]c3ccccc23)cc1,-[7.66 µM],.,.,.,.
N=C(N)c1ccc(N=Nc2c(O)ccc3c2[nH]c2ccccc23)cc1,-[7.66 µM],.,.,.,.
O=C(NNc1c2ccccc2nc2ccccc12)c1cccc(O)c1,-,14µM[quencher],-,-,2.8µM
COc1ccc(-c2nc3c(c4c2C[C@H](c2ccccc2)OC4)CN(C(=O)c2cc(I)ccc2F)CC3)c(C)c1,-[7.66 µM],-[11.6 µM],.,-[11.6 µM],-[11.5 µM]
Cc1nn(CC(=O)Nc2ccc(Cl)c(S(=O)(=O)N(C)C)c2)c(C)c1[N+](=O)[O-],-,-,-,-,-
O=C(Nc1ccc(Cl)cc1)Nc1cccc2nsnc12,.,?,?,14µM,?
O=C(CCn1c(=O)c2cccn2c2cccnc21)N1CCN(c2ccc(F)cc2)CC1,.,-,.,-,?
O=C(Nc1ccccc1)Nc1sccc1-c1nc2ccccc2s1,.,?,-,?,?
CN(C)C(=O)[C@]1(C)C[C@H]1[C@H](NC(=O)CNC(=O)[C@@H]1CCCN1C(=O)[C@]1(C)C[C@H]1[C@H](NC(=O)OCc1ccccc1)c1ccccc1)c1ccccc1,-,-,.,-,-
COc1ccccc1N1CCN(c2ncnc3nc[nH]c23)CC1,-,-,-,-,-
CN=c1scc(C)n1/N=C/c1ccc2c(c1)OCO2,-,?,-,-,11µM
CCOC(=O)CC1=CC(C)(CC(=O)OCC)C(C#N)(C#N)C(N)=C1C#N (stereo unspecified),-,-,-,?,28.2µM
O=C(Nc1ccc(N2CCCCC2)cc1)c1ccccn1,7.9µM,-,-,-,?
COc1ccc(NC(=O)c2ccc3c(c2)N(Cc2cccc(Cl)c2)C(=O)c2ccccc2S3(=O)=O)cc1Cl,.,-,.,16µM,-
SMILES,Luc counter,Tau fluor counter,NPSR antagonist,Tau fibril FP,Tau fibril ThT
CCOC(=O)c1c(-c2ccccc2)csc1NC(=O)/C(C#N)=C/c1ccc(O)c(OC)c1,-,13µM[quencher],-,-,?
CCOc1ccc(NC(=O)N2CC=C(c3c[nH]c4ccccc34)CC2)cc1,.,16µM[quencher],.,-,4.5µM
CN=c1scc(C)n1/N=C/c1ccc(O)cc1,-,-,-,-,?
O=[N+]([O-])c1ccccc1S(=O)(=O)N1CCN(Cc2cc3c(cc2O)OCO3)CC1,-,11µM[quencher],-,?,?
Cc1ccc(NC(=S)Nc2ccc(C(C)C)cc2)cc1S(=O)(=O)N1CCCCCC1,-,7.9µM[quencher],-,13µM,-
COc1cccc2c1cc1c(=O)n(CC(=O)N3CCN(c4ccccc4F)CC3)nc(C)n12,.,-,.,-,-
Cc1ccc(-n2ncc(C(=O)NCCN3CCc4ccccc4C3)c2C2CCN(C(=O)OC(C)(C)C)CC2)c(C)c1,.,-,.,-,-
COCCc1nn2c(=O)cc(COC(=O)c3ccc(C(C)(C)C)cc3)nc2s1,.,-,.,-,-
CC(=O)Nc1ccc(Nc2nc(C)nc3c2oc2ccccc23)cc1,-,-,-,-,?
Clc1ccc(CN2CCC(Cc3ccccc3)CC2)cc1,-,-,-,-,-
COc1cc2c(cc1OC)C(c1ccc(Cl)cc1)N(c1cccc(C#N)c1)C(=O)C2 (stereo unspecified),.,-,.,-,-
Cc1nc(-c2ccc(S(=O)(=O)N3CCN(c4cccc(C(F)(F)F)c4)CC3)cc2)co1,.,-,.,?,-
Nn1cnc2c(c1=O)C1(CCCCC1)Cc1ccccc1-2,-,-,-,-,-
Cc1csc(NC(=O)c2ccc(N3CCCC3=O)cc2)n1,13µM,-,-,-,-
Cc1ccc(-n2[nH]c(C)c(/C=N/Nc3ccc([N+](=O)[O-])cc3[N+](=O)[O-])c2=O)cc1C,?,4.5µM[quencher],-,20µM,2.2µM
CC(Sc1oc(-c2cccs2)nc1S(=O)(=O)c1ccccc1)c1ccccc1 (stereo unspecified),.,?,.,-,?
CCOc1ccc(C2C(=O)N(C3CCCCC3)CC(=O)N2CCc2ccccc2)cc1OC (stereo unspecified),.,-,.,-,-
COc1cc(OC)c2cc(C(=O)N/N=C/c3cccc(OC)c3O)[nH]c2c1,.,?,-,?,5.01µM
COc1ccc(-n2c(N)c(C(=O)NCC3CCCO3)c3nc4ccccc4nc32)c(OC)c1 (stereo unspecified),-,?,?,-,28µM
O=C(NC1CCCCC1)c1c[nH]c2ccc(S(=O)(=O)Nc3ccccc3F)cc2c1=O,.,?,.,28µM,-
N#Cc1c(NC(NC(=O)c2ccco2)C(=O)c2ccccc2)sc2c1CCCC2 (stereo unspecified),-,?,-,-,?
CCc1cccc(NC(=O)CSc2nc3ccsc3c(=O)n2CC)c1,.,-,.,-,-
Cc1ccccc1NC(=S)NCc1ccc2[nH]c3c(c2c1)CCCC3,-,-,-,-,-
O=C1C(SCCO)=C(SCCO)C(=O)c2ccccc21,-,2µM[quencher],13µM,2.5µM,14µM
CCOC(=O)C1(C)/C(=N/Nc2ccccc2OC)C(=O)C(=O)N1c1ccccc1 (stereo unspecified),-,-,-,-,16µM
Cc1ccc(NC(=O)CCCn2c(=O)c3cccn3c3ccccc32)cc1C,.,-,.,-,-
CC(C)CNC1=CC(=O)CC(c2ccco2)C1 (stereo unspecified),-,-,-,?,28.2µM
CC1CC1C(=O)OCC(=O)Nc1ccccc1Oc1ccccc1 (stereo unspecified),-,-,-,-,-
NS(=O)(=O)c1ccc(NC(=O)COC(=O)c2cn(-c3ccccc3)nc2-c2ccc(F)cc2)cc1,-,?,-,13µM,-
C=CSc1sc(Cl)c(N2CCOCC2)c1[N+](=O)[O-],-,?,-,-,14µM
